Records with an inconclusive call do not appear. The source made the active and inactive calls. Calls follow the shape of the dose curve; as a rule, active = well fitted cell-killing curve with a large enough effect; inconclusive = small, poorly fitted or top-dose-only effect, or effect the other way; inactive = no such curve, though single readings can be large or run the other way.
Test: Quantitative High-Throughput drug screen in 47 multiple myeloma cell lines against the NCATS MIPE library collection: Karpas620_DSMZ cell viability assay (AID 1918959); also: nearly all actives have a fitted effect of over 30% in size
Settings: Karpas620 myeloma viability, CellTiter-Glo ATP luminescence, 48 h; series mostly up to 45.8 µM
From the text: PI: Beverly A. Mock Ph.D.
Laboratory of Cancer Biology and Genetics,
Center for Cancer Research, National Cancer Institute,
National Institute of Health, Bethesda, Maryland
Drug resistance and disease progression are common in multiple myeloma (MM) patients, underscoring the need for new therapeutic combinations. […] We hypothesized that effective combinations would reduce MYC expression and enhance p16 activity. […] These preclinical data identify potentially useful drug combinations for evaluation in drug-resistant MM and reveal potential mechanisms of combined drug sensitivity.
Described herein is the primary MIPE qHTS used to cherrypick compounds. Validated compounds were then further tested for potential synergistic activiy.
[1] Peat TJ, Gaikwad SM, Dubois W, Gyabaah-Kessie N, Zhang S, Gorjifard S, Phyo Z, Andres M, Hughitt VK, Simpson RM, Miller MA, Girvin AT, Taylor A, Williams D, D'Antonio N, Zhang Y, Rajagopalan A, Flietner E, Wilson K, Zhang X, Shinn P, Klumpp-Thomas C, McKnight C, Itkin Z, Chen L, Kazandijian D, Zhang J, Michalowski AM, Simmons JK, Keats J, Thomas CJ, Mock BA. Drug combinations identified by high-throughput screening promote cell cycle transition and upregulate Smad pathways in myeloma. Cancer Lett. 2023 Aug 1;568:216284. doi: 10.1016/j.canlet.2023.216284. Epub 2023 Jun 24. PMID: 37356470; PMCID: PMC10408729.
SEQUENCE No. (e.g., 1, 2, 3, etc.); […] (e.g., Cells, Incubation, Reagent, etc.); VALUE and DESCRIPTION.
1; Cells; 5 uL; white, solid bottom 1536-well Greiner assay plate.
2; Compounds; 23 nL; Kalypsis pin tool (Wako USA) equipped with a 1536-well pin head to transfer to the assay plates.
3; Incubation; 48 hours; 37C incubation.
4; Reagent;5uL; CellTiter Glo (Promega).
5; Detector; 425V; Luminescence; Viewlux PerkinElmer.
NOTES (numbers refer to Sequence numbers above)
1. The cell-based screening methods employed in this study were like those previously published. Briefly, the corresponding myeloma cell lines were screened in 1,536-well plates with 500 cells, 5-uL per well for inhibition of cell viability (assessed by measuring ATP levels with CellTiterGlo).
2. NCATS MIPE 4.0 library of approved and investigational drugs were added using the Kalypsis pin tool. Wells treated with DMSO only for 100% viability and media only wells for 0% viability were used as controls.
3. The assay plates were covered and incubated for 48 hours in a 37C, 5% CO2 incubator with controlled humidity.
4. After 48 hours, CellTilter-GloTM luminescent substrate mix (Promega) reagent was added to the assay plate and plates we incubated for 5 min at room temperature.
5. Signal was measured as median relative luminescence units on a ViewLux (PerkinElmer) multiplate reader.
[1] Heske CM, Davis MI, Baumgart JT, Wilson K, Gormally MV, Chen L, Zhang X, Ceribelli M, Duveau DY, Guha R, Ferrer M, Arnaldez FI, Ji J, Tran HL, Zhang Y, Mendoza A, Helman LJ, Thomas CJ. Matrix Screen Identifies Synergistic Combination of PARP Inhibitors and Nicotinamide Phosphoribosyltransferase (NAMPT) Inhibitors in Ewing Sarcoma. Clin Cancer Res. 2017 Dec 1;23(23):7301-7311. doi: 10.1158/1078-0432.CCR-17-1121. Epub 2017 Sep 12. PMID: 28899971; PMCID: PMC6636827.
Potency is read from the fitted curve at half-maximal effect.

Compound	Potency
CC(C)OC(=O)C(C)(C)Oc1ccc(C(=O)c2ccc(Cl)cc2)cc1	inactive
COc1ccc2cccc(CCNC(C)=O)c2c1	inactive
COc1ccc(C2CC(c3ccccc3)=NN2c2ccc(S(N)(=O)=O)cc2)cc1 (stereo not given)	16.6 µM (active)
N#Cc1ccc(NC(=O)Nc2ccccc2Br)c2n[nH]nc12	13.2 µM (active)
O=C(CCCCCCC(=O)Nc1ccccc1)NO	3.32 µM (active)
CC1(C)CCC[C@@]2(C)[C@@H]1CC[C@@]1(C)OC(=O)C[C@H]21	inactive
CN1CCN(CCOc2cc(OC3CCOCC3)c3c(Nc4c(Cl)ccc5c4OCO5)ncnc3c2)CC1	18.7 µM (active)
COC(=O)N[C@H](C(=O)N1CCC[C@@H]1c1ncc(-c2ccc(-c3ccc(-c4cnc([C@@H]5CCCN5C(=O)[C@@H](NC(=O)OC)C(C)C)[nH]4)cc3)cc2)[nH]1)C(C)C	16.6 µM (active)
CCC(=O)O[C@]1(C(=O)CO)CC[C@H]2[C@@H]3CCC4=CC(=O)CC[C@]4(C)[C@@H]3CC[C@@]21C	inactive
Cc1c[nH]c(C=C2C(=O)Nc3ccccc32)c1CCC(=O)O	inactive
O=C1C[C@@H](c2ccc(O)cc2)Oc2cc(O)cc(O)c21	inactive
Cc1c(O)cccc1C(=O)N[C@@H](CSc1ccccc1)[C@H](O)CN1C[C@H]2CCCC[C@@H]2C[C@@H]1C(=O)NC(C)(C)C	14.8 µM (active)
CC[C@@H]1C=C(C)C[C@H](C)C[C@H](OC)[C@H]2O[C@@](O)(C(=O)C(=O)N3CCCC[C@@H]3C(=O)O[C@H](C(C)=C[C@@H]3CC[C@H](Cl)[C@H](OC)C3)[C@H](C)[C@@H](O)CC1=O)[C@H](C)C[C@H]2OC	13.2 µM (active)
C[C@]12CC[C@@H]3c4ccc(O)cc4CC[C@H]3[C@H]1C[C@@H](O)[C@H]2O	18.7 µM (active)
O=c1cc(-c2cccc3c2Sc2ccccc2S3)oc(N2CCOCC2)c1	18.7 µM (active)
CC1(C)CCC(CN2CCN(c3ccc(C(=O)NS(=O)(=O)c4ccc(NCC5CCOCC5)c([N+](=O)[O-])c4)c(Oc4cnc5[nH]ccc5c4)c3)CC2)=C(c2ccc(Cl)cc2)C1	0.332 µM (active)
CC(C)(C)NC(=O)Nc1cccc(Nc2ncc(F)c(NC(C)(C)CO)n2)c1	inactive
Clc1ccc(-c2nc3sccn3c2C=NOCc2ccc(Cl)c(Cl)c2)cc1	inactive
O=c1c(-c2ccc(O)cc2)coc2cc(O[C@@H]3O[C@H](CO)[C@H](O)[C@H](O)[C@H]3O)ccc12	inactive
CC(C)C[C@H](CC(=O)O)C(=O)N[C@@H](Cc1c[nH]c2ccccc12)C(=O)N[C@@H](C)c1ccccc1	inactive

Compound	Potency
O=C1c2ccccc2-[n+]2ccc3c([nH]c4ccccc43)c21	3.72 µM (active)
O=c1c(O)c(-c2ccc(O)cc2)oc2cc(O)cc(O)c12	18.7 µM (active)
COc1ccc(-c2oc3c(CC=C(C)C)c(OC4O[C@H](CO)[C@@H](O)[C@H](O)[C@@H]4O)cc(O)c3c(=O)c2OC2O[C@@H](C)[C@H](O)[C@@H](O)[C@@H]2O)cc1 (stereo not given in full)	11.8 µM (active)
O=c1cc(-c2ccccc2)oc2cc(O)c(O)c(O)c12	inactive
Cc1ccc(C(C)(O)c2nc3ccccc3s2)c(C)c1 (stereo not given)	inactive
NC[C@@H]1O[C@@H](O[C@H]2[C@@H](O)[C@H](O[C@@H]3[C@@H](O)[C@@H](N)C[C@H](N)[C@H]3O[C@H]3O[C@H](CN)[C@@H](O)[C@@H](O)[C@H]3N)O[C@H]2CO)[C@H](N)[C@@H](O)[C@@H]1O	inactive
COc1ccc(-c2coc3cc(O)cc(O)c3c2=O)cc1	18.7 µM (active)
C[C@]12CCC3c4ccc(O)cc4CCC3C1CCC2=O (stereo not given in full)	inactive
NS(=O)(=O)c1cccc2c1C(=O)c1cccc(O)c1C2=O	0.148 µM (active)
C=C1C(=O)[C@@]23C(CC[C@@H]1[C@H]2O)[C@@]12CO[C@]3(O)[C@@H](O)[C@@H]1C(C)(C)CC[C@@H]2O (stereo not given in full)	0.935 µM (active)
OC[C@H]1O[C@@H](n2cnc3c2NC=NC[C@@H]3O)C[C@H]1O	14.8 µM (active)
NC1=N[C@@]2(c3cc(NC(=O)c4ccc(F)cn4)ccc3F)COC[C@@H]2CS1	0.418 µM (active)
COc1cccc2c1CCCC2CCCN1CCN(C2CCCCC2)CC1 (stereo not given)	18.7 µM (active)
Clc1ccc(C(c2ccc(Cl)cc2)n2cc[n+](CC(OCc3ccc(Cl)cc3Cl)c3ccc(Cl)cc3Cl)c2)cc1 (stereo not given)	9.35 µM (active)
Cc1ccc(C(=O)Nc2cccc(C(F)(F)F)c2)cc1Nc1nc(-c2cccnc2)nc2c1cnn2C	inactive
CC(C)n1nc(-c2ccc3oc(N)nc3c2)c2c(N)ncnc21	1.18 µM (active)
CCCCCN(C)CCC(O)(P(=O)(O)O)P(=O)(O)O	inactive
CCn1c(C(=O)N(C2CC2)C2CC2)cc2c3c(ncn3C)c(Nc3cc(C)n(C)n3)nc21	inactive
O=C1C(Cl)=C(NCCN2CCOCC2)C(=O)c2ncccc21	1.48 µM (active)
CO[C@H]1C=CC=C(C)C(=O)NC2=CC(=O)C(NCCN(C)C)=C(C[C@@H](C)C[C@H](OC)[C@@H](O)[C@@H](C)C=C(C)[C@@H]1OC(N)=O)C2=O	0.296 µM (active)
